# Test results reported in PubChem BioAssay (NCI).
# The panel holds about 83,000 compounds, 20% with a hit somewhere; the sample as a whole holds those more often.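 Activity criterion: percent growth below 10, measured after cells in 96-well plates were exposed to a single compound concentration for 48 hours.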 A number with no mark means an inactive call. Calls of active or inactive are those of the source.
# Experiments:
# Assay in all cases: NCI-60 one-dose screen, 48 h (100 = growth as untreated, 0 = no growth, -100 = all killed)
# Conditions in all cases: 10 µM unless noted
# HCT-15 colon = tested on: HCT-15 colon
# HT29 colon = tested on: HT29 colon
# SNB-75 CNS = tested on: SNB-75 CNS
# SNB-19 CNS = tested on: SNB-19 CNS
# U251 CNS = tested on: U251 CNS
# PC-3 prostate = tested on: PC-3 prostate
# SK-MEL-5 melanoma = tested on: SK-MEL-5 melanoma
# UACC-62 melanoma = tested on: UACC-62 melanoma
# LOX IMVI melanoma = tested on: LOX IMVI melanoma
# SK-MEL-28 melanoma = tested on: SK-MEL-28 melanoma
# SK-MEL-2 melanoma = tested on: SK-MEL-2 melanoma
# SN12C renal = tested on: SN12C renal
# UO-31 renal = tested on: UO-31 renal
# TK-10 renal = tested on: TK-10 renal
# ACHN renal = tested on: ACHN renal
# CAKI-1 renal = tested on: CAKI-1 renal
# A498 renal = tested on: A498 renal
# CCRF-CEM leukemia = tested on: CCRF-CEM leukemia
# MOLT-4 leukemia = tested on: MOLT-4 leukemia
SMILES,growth (HCT-15 colon),growth (HT29 colon),growth (SNB-75 CNS),growth (SNB-19 CNS),growth (U251 CNS),growth (PC-3 prostate),growth (SK-MEL-5 melanoma),growth (UACC-62 melanoma),growth (LOX IMVI melanoma),growth (SK-MEL-28 melanoma),growth (SK-MEL-2 melanoma),growth (SN12C renal),growth (UO-31 renal),growth (TK-10 renal),growth (ACHN renal),growth (CAKI-1 renal),growth (A498 renal),growth (CCRF-CEM leukemia),growth (MOLT-4 leukemia)
O=C(Nc1ccccc1)OCC1OCOC(COC(=O)Nc2ccccc2)C1OC(=O)Nc1ccccc1 (stereo not given),51.7%,43.1%,32%,73.2%,74.9%,64.2%,67.8%,73.1%,29.7%,39.2%,109%,77.3%,85.6%,83.3%,48.4%,91.7%,69%,29.5%,73.8%
CCCCC(N)(C(=O)O)C1CCCC1 (stereo not given),96.2%,100%,93.5%,99.9%,91%,92.2%,105%,97.4%,99.4%,94.8%,117%,96.1%,90.9%,104%,96.9%,93%,82.4%,97.9%,123%
COc1cccc(/C=C2\SC(N3CCN(c4ccccn4)CC3)=NC2=O)c1,105%,84.7%,102%,99.4%,105%,88.9%,97.1%,95.9%,94.7%,110%,86.9%,102%,84.5%,90.9%,104%,104%,,63.4%,90.4%
O=C(CCC(=O)OC1CCCC1)OC1CCCC1,93.6%,98.3%,77.3%,96.6%,92.2%,93.8%,99.3%,103%,105%,99.3%,93.2%,107%,90.4%,97.8%,95%,95.8%,101%,,89.9%
CN(C)c1ccc(C2CC(c3ccccc3)=NN2/C=C2\SC(=O)NC2=O)cc1 (stereo not given),85.9%,108%,83.6%,87.6%,103%,91.3%,78.8%,90.7%,74.3%,91.1%,113%,87.3%,78.9%,94.4%,81.5%,95%,,113%,59.7%
COc1ccc(S(=O)(=O)NCCNc2nccc(-c3c(-c4ccccc4)nc4sccn34)n2)cc1,19.4%,25.4%,21.8%,39.3%,32.7%,23.1%,-80% (active),24.8%,18.8%,31.3%,2.98% (active),27.5%,18.6%,47%,10.3%,18.3%,,22.8%,5.16% (active)
O=c1c2cccc3c(Nc4ccc(F)cc4)ccc(c32)c2nc3ccccc3n12,71.1%,92.6%,70.8%,77.6%,92%,77.2%,70.4%,67.8%,83.6%,103%,103%,87.8%,49.2%,75.3%,87.9%,79.9%,,94.1%,89.9%
C[C@]12CC[C@@H]3c4cc(O)c(O)cc4CC[C@H]3[C@@H]1CC[C@@H]2O,30%,96.4%,-14.5% (active),66.1%,35.8%,58.6%,26.5%,33.8%,40%,39.6%,-16.8% (active),50.7%,41.4%,87.5%,42.9%,33.3%,100%,,29.1%
COc1cc(Cn2c(SCC(=O)Nc3cc(OC)c(OC)c(OC)c3)nc3ccccc3c2=O)cc(OC)c1OC,89.9%,99.5%,-13.7% (active),74.8%,52.6%,87.7%,90.4%,84.4%,92.1%,100%,75.1%,82%,80.4%,67.9%,33.4%,95.5%,62.4%,101%,89.4%
Cc1cc(N/C=c2\sc3ncnn3c2=O)no1,94.6%,102%,91.3%,95.2%,105%,97.7%,99.2%,94%,97.3%,104%,101%,95.5%,91.5%,109%,106%,101%,,123%,104%
O=C(CCCn1c(=O)c2sc3ccccc3c2n2nnc(-c3ccccc3)c12)NCCc1cnc[nH]1,-63.1% (active),-94.1% (active),28.2%,-12.3% (active),-51.2% (active),-14% (active),-69.6% (active),-78.5% (active),-16.7% (active),-49.7% (active),-49.2% (active),-78% (active),-79.3% (active),-62.4% (active),-37.9% (active),14.9%,,42.6%,73.3%
COc1ccc(C2SCC(=O)N2NC(=O)c2ccc(NC(=O)c3ccccn3)cc2)cc1OC (stereo not given),107%,97.8%,84.3%,95.5%,94.2%,95.3%,102%,91.5%,99.5%,104%,94.5%,97.3%,89.7%,90.1%,99.2%,96.9%,,101%,92.1%
CCC1CCc2nc3sc(C(=O)Nc4ccccc4F)c(N)c3cc2C1 (stereo not given),35.3%,39.5%,66.1%,76%,65.5%,67.3%,40.2%,47.9%,62.8%,59.9%,52.1%,89.8%,77.5%,73.7%,69.4%,53.2%,44.7%,,40%
CCCCCCCCCCCCNC(=S)N/N=C/c1ccc(Cl)c(Cl)c1,87.2%,82.2%,96.8%,114%,108%,107%,99%,95.5%,120%,104%,99.8%,101%,89.2%,143%,94.9%,101%,112%,,93.8%
COc1cc(NC(=O)c2cc3ccccc3nc2Nc2ccc(F)cc2)cc(OC)c1OC,31.8%,69.3%,60.7%,61.1%,35.3%,13.2%,-13.8% (active),37.5%,32.6%,54.2%,63.4%,62.3%,46.7%,65.3%,42.9%,52.4%,,42.1%,12.4%
COc1cc(CNC(=O)CSc2nc3ccccc3c(=O)n2Cc2cc(OC)c(OC)c(OC)c2)cc(OC)c1OC,97.4%,108%,89.2%,92.5%,98%,97.4%,93.7%,86.8%,99.9%,102%,95.9%,96.6%,72.5%,99.7%,98.1%,98.5%,88.4%,96.2%,92.7%
O=c1oc2cc(OS(=O)(=O)c3ccc(F)cc3)ccc2c2c1CCCCC2,26.8%,27.5%,80.9%,78.1%,57.6%,44.6%,32.8%,65.3%,88.1%,86.1%,72%,70.1%,50.2%,89.6%,84.9%,86.7%,,36%,63.8%
